Results published in PubChem BioAssay AID449762 (Southern Research Specialized Biocontainment Screening …, 2010).
The campaign covered roughly 330,000 compounds. About 1,900 (0.58%) were called active. Inconclusive results (about 4%) are left out. Only a sample is shown. Results with a measured potency or affinity are listed apart. A number with no mark means an inactive call. No stated cut-off is given here; in the data, inconclusive means inhibition above about 70% without an active follow-up result; inactive means below that.

Test: M. tuberculosis growth inhibition, HTS (AID 449762);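 further: bacterial growth assessed after seven days of incubation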
Settings: M. tuberculosis H37Rv growth inhibition, 7H9 media; at 25 µM; active compounds read high

SMILES | inhibition [%]
COc1cccc(NC(=O)C2CCCO2)c1 (configuration not stated) | 0.33
CC(C)CC1Nc2ccc(C(=O)NCCCN3CCOCC3)cc2NC1=O (configuration not stated) | 7.57
CCc1nc2c(C#N)c(-c3ccc(Cl)cc3)ccn2n1 | -11.1
N#Cc1c(-c2ccc(Cl)cc2)ccn2nc(CCC(=O)O)nc12 | 0.53
O=C(COC(=O)CNC(=O)c1cccc(OC(F)F)c1)NCc1ccc2c(c1)OCO2 | 7.07
Cc1ccc(NC(=O)c2cccc(-n3cnnn3)c2)cc1Cl | 4.03
CCN1CC(CN(C)Cc2nc(Cc3ccccc3)no2)CC1=O (configuration not stated) | 3.14
O=C1c2ccccc2S(=O)(=O)c2cc(C(=O)N3CCN(c4ccccc4)CC3)ccc21 | 4.82
O=C1c2ccccc2S(=O)(=O)c2cc(C(=O)N3CCN(c4ccc(Cl)cn4)CC3)ccc21 | 14
O=C(OCC(=O)N1CCCc2ccccc21)c1cccnc1Cl | 0.07
COC(=O)N/N=C/c1ccccc1Cl | -1.15
COC(=O)N/N=C/c1ccccc1 | -2.71
COc1ccc(NC(=O)CSc2ccccc2)cc1S(=O)(=O)N1CCOCC1 | 9.25
CC(Nc1cc(N2CCN(C(=O)C(C)(C)C)CC2)ccc1[N+](=O)[O-])c1ccccc1 (configuration not stated) | 6.58
CCCCc1nnc(NC(=O)c2ccc(N3CCCC3=O)cc2)s1 | 0.88
Cc1cc(NCCO)nc(-n2nc(C)cc2C)n1 | 1.56
CCOc1ccc(Nc2cc(C)nc(N3CCOCC3)n2)cc1 | -6.87
Cc1occc1C(=O)Nc1nnc(C(F)(F)F)s1 | -11.4
C(#Cc1ccc2c(c1)COc1c3ccccc3nn1-2)c1ccccc1 | -2.59
C#Cc1ccc2c(c1)COc1c3ccccc3nn1-2 | 26.7
COc1ccc(C(CNC(=O)Nc2ccc(Cl)cc2)N2CCN(C)CC2)cc1 (configuration not stated) | 6.3
COc1cccc(NC(=O)[C@@H]2CCCN2C(=O)C2CCN(S(=O)(=O)c3ccc(C)cc3)CC2)c1 | -6.02
CC(C)(C)Nc1nc(N2CCCC2)nc(N2CCCC2)n1 | 8.96
CCNc1nc(NC(C)(C)C)nc(N2CCCC2)n1 | 12.8
O=C(COc1ccccc1Br)c1ccc2c(c1)OCO2 | -8.06

SMILES | inhibition [%]
C/C(=N\NC(=S)Nc1cccc(C)c1)c1cc2ccccc2o1 | 67.2
CC/C(=N\NC(=S)Nc1cccc(C)c1)c1ccccc1 | 4.58
Cc1ccc2cc(C)c3nnc(SCC(=O)N4CCN(C(=O)c5ccco5)CC4)n3c2c1 | -3.44
COc1ccc(Cl)cc1NC(=O)CSc1nc(Nc2ccccc2)nc(N2CCOCC2)n1 | -3.97
O=C(CSc1nc(Nc2ccccc2)nc(N2CCOCC2)n1)Nc1ccccc1Cl | -2.86
COc1ccccc1OCCNC(=O)C1CC(=O)N(Cc2ccc(C)cc2)C1 (configuration not stated) | -0.95
Cc1csc(SCC(=O)NC(=O)NCc2ccccc2)n1 | -2.35
O=C(NC(=S)Nc1ccc2oc(=O)ccc2c1)c1cccc(Cl)c1 | 5.43
CC(C)(C)N=C1NC(=NC(C)(C)C)c2ccccc21 | 1.58
Cc1ccc(NC(=O)CCc2ccc(C)o2)cc1 | 23.4
Cc1cccc(NC(=O)CCc2ccc(C)o2)c1 | -15.4
CCOc1ccc(N(CC(=O)NC2CCCC2)C(=O)CCCC(=O)Nc2ccccn2)cc1 | -1.21
CCc1cc(C(=O)NCC2CCCO2)sc1C (configuration not stated) | -1.92
CCc1cc(C(=O)NNC(=O)CCN2CCN(c3ccccc3)CC2)sc1C | -4.59
CCCNC(=O)c1cc2c3ccccc3n(C)c2s1 | -14.8
CC(=O)NNC(=O)c1cc2c3ccccc3n(C)c2s1 | -4.02
C/C(=N/NS(=O)(=O)c1ccc(Br)cc1)c1c[nH]c2ccccc12 | 2.63
CCOc1ccc(CN2CCNC(=O)C2CC(=O)N(C)CC2CCOCC2)cc1 (configuration not stated) | 5.35
COc1cc(C(=O)NCC(=O)Nc2c(C)cccc2C)ccc1OCc1ccccc1 | -1.77
COc1ccc(C(=O)N2CCC(n3nccc3NC(=O)C3CC3)CC2)cc1F | 0.61
COc1cc(/C=C2/C(=N)N3N=C(CC(=O)N4CCOCC4)SC3=NC2=O)ccc1OCc1ccccc1F | 0.04
Cc1ccc(S(=O)(=O)N(C)c2ccc(C(=O)N3CCC(C(N)=O)CC3)cc2)cc1 | -5.27
CCOC(=O)N1CCN(C(=S)NC(=O)c2cccc(OC)c2)CC1 | -0.27
CN(C)CCCN1C(=O)c2cccc3cccc(c23)C1=O | -1.82
O=C(O)CCCN1C(=O)c2cccc3cccc(c23)C1=O | -5.41

SMILES | inhibition [%]
O=C1/C(=C/Nc2cccc([N+](=O)[O-])c2)CCc2ccccc21 | 2.58
O=C1CCCC/C1=C/Nc1ccc2c(c1)OCO2 | 59.1
Cc1cccc(C(=O)NCCc2csc(C)n2)c1 | -0.44
CCCCC(CC)C(=O)N1CCN(C(=O)c2ccco2)CC1 (configuration not stated) | -4.92
CCc1nc(Nc2ccccc2OC)c2oc3ccccc3c2n1 | 2.96
COc1ccc(C(=O)NCc2nnc(SCC(=O)c3ccc(F)cc3)n2C)cc1OC | -0.94
CNC1=C(N(C(C)=O)c2ccc(Br)cc2)C(=O)c2ccccc2C1=O | -2.3
CC(CCc1ccccc1)NC(=O)CN(C)Cc1ccc(F)cc1 (configuration not stated) | 0.05
CC(=O)N(C1=C(N)C(=O)c2ccccc2C1=O)c1ccccc1 | -1.88
CN(CC(=O)NCCc1ccc(F)cc1)Cc1ccccc1 | -0.22
CC1CCCCC12NC(=O)N(CC(=O)OCc1ccc(Br)cc1)C2=O (configuration not stated) | 5.76
CN(C)S(=O)(=O)c1ccc(C(=O)NNC(=O)C2COc3ccccc3O2)cc1 (configuration not stated) | 2.93
O=C(O)c1cc(N/N=C/c2ccc(OCc3ccccc3)cc2)ccc1Cl | -0.4
COc1ccc(C=NOCC(=O)OCC(=O)Nc2ccc(OC)cc2)cc1 | 4.42
CN(C(=O)CO/N=C/c1ccc(Cl)cc1)c1ccccc1 | -0.18
CC(C)Oc1ccc(/C(O)=C2/C(=O)C(=O)N(CCN(C)C)C2c2cccs2)cc1 (configuration not stated) | 4.08
CCCOc1ncnc2c1[nH]c1ccc(C)cc12 | 6.51
O=C(NCc1ccccn1)C(=O)Nc1nc(-c2ccccc2)cs1 | 55.8
O=C(NCc1ccccc1)C(=O)Nc1nc(C23CC4CC(CC(C4)C2)C3)cs1 | 1.12
COc1ccc(C)cc1NC(=O)C(NC(=O)c1cc(OC)c(OC)c(OC)c1)C(C)C (configuration not stated) | 0.19
S=C(NC1CCCCCC1)NC1CCCC1 | 1.4
COc1cc(OC)c(C(=O)NNC(=S)NC2CCCCC2)cc1OC | -2.47
CCOc1cccc2cc(C(=O)Nc3cc(C)on3)c(=O)oc12 | 3.23
CCOc1ccccc1C(=O)Nc1nccs1 | -0.35
CCN(CC)c1ccc(NS(=O)(=O)c2cn(C)c(=O)n(C)c2=O)c(C)c1 | -6.59

SMILES | inhibition [%]
Cc1cc(C(=O)NNc2c(Cl)cccc2Cl)n(C(C)(C)C)n1 | -6.53
COc1cccc(NC(=O)C2CCN(C(=O)[C@@H]3Cc4ccccc4CN3C(=O)OC(C)(C)C)CC2)c1 | 2.76
Cc1cccc(/C=N/n2c(COc3ccccc3)n[nH]c2=S)c1 | 9.89
COc1cccc(/C=N/n2c(COc3ccccc3)n[nH]c2=S)c1 | 0.11
Cc1ccsc1/C=N/NC(=O)Cc1ccc([N+](=O)[O-])cc1 | 0.13
COC(=O)C1=C(c2ccc(F)cc2OCc2ccccc2)C[C@@H]2CC[C@H]1N2C(=O)NCc1ccc(C)cc1 | 11.4
Cc1nnc(SCC(=O)NC2CCCCC2)[nH]c1=O | -4.1
Cc1cc(=O)[nH]c(SCC(=O)NC2CCCCCC2)n1 | 1.87
COc1cc(C(=O)NNC(=O)c2cc(C)[nH]n2)cc(OC)c1OC | -0.74
COc1ccc(NC(=O)CN(C)C(=O)COc2ccccc2Cc2ccccc2)cc1 | 10.9
COC(=O)CCCC1=CC2=CC(=O)C(C)(OC(=O)c3cccs3)C(=O)C2=CN1Cc1ccccc1 (configuration not stated) | -3.58
Cc1[nH]c2ccccc2c1C(=O)C(=O)N1CCN(c2cccc(Cl)c2)CC1 | 13.6
CCSc1ncnc2c1sc1nc3c(cc12)COC(C)(C)C3 | 3.08
CC1(C)Cc2nc3sc4c(SCC(=O)O)ncnc4c3cc2CO1 | 0.43
Cc1ccc(C)c(NC(=O)CN(C)C(=O)c2cccc(S(=O)(=O)N3CCN(Cc4ccccc4)CC3)c2)c1 | 4.09
OCCCn1c(CCNc2nc(-c3ccc(Cl)cc3)cs2)nc2cc(C(F)(F)F)ccc21 | 29.6
CN1CCN(/N=C/c2cccc(Cl)c2Cl)CC1 | 4.06
CN1CCN(/N=C/c2ccc(-c3ccccc3)cc2)CC1 | 4.56
COC(=O)c1ccc(CS(=O)(=O)c2ccc(C)cc2)o1 | 2.36
Cc1ccc(NC(=O)CC2OC(=O)c3ccccc32)cc1S(=O)(=O)N1CCCCCC1 (configuration not stated) | -3.23
Cc1nn(CCc2nn[nH]n2)c2nc(-c3ccccc3)cc(C(F)(F)F)c12 | 3.42
Cc1nn(CCc2nn[nH]n2)c2nc(-c3ccc(C4CCCCC4)cc3)cc(C(F)(F)F)c12 | 21.8
